Pol iota inh: blocks human DNA polymerase iota activity | Q9UNA4 | Pol iota fluorescent replication assay, 10 min | Potency, µM (series often up to 115 µM), actives largely listed as inhibitors | 390,000 compounds, 1% hits
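Fluorescent replication assay read twice, at 0 min and 10 min after adding 50 nM (final) substrate. Enzyme (10 nM) and compounds were first incubated 15 min at room temperature; enzyme-free buffer wells were negative controls.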
WRN inhibitor: blocks human WRN helicase. Potency, µM (top dose mostly 114 µM), most hits filed as inhibitors. Q14191. 360,000 compounds, 0.46% hits. WRN helicase unwinding, fluorescent forked duplex, kinetic. AID 651768; also: nearly all actives have a fitted effect of over 55% in size
Target sequence (Q14191 whole entry, looked up): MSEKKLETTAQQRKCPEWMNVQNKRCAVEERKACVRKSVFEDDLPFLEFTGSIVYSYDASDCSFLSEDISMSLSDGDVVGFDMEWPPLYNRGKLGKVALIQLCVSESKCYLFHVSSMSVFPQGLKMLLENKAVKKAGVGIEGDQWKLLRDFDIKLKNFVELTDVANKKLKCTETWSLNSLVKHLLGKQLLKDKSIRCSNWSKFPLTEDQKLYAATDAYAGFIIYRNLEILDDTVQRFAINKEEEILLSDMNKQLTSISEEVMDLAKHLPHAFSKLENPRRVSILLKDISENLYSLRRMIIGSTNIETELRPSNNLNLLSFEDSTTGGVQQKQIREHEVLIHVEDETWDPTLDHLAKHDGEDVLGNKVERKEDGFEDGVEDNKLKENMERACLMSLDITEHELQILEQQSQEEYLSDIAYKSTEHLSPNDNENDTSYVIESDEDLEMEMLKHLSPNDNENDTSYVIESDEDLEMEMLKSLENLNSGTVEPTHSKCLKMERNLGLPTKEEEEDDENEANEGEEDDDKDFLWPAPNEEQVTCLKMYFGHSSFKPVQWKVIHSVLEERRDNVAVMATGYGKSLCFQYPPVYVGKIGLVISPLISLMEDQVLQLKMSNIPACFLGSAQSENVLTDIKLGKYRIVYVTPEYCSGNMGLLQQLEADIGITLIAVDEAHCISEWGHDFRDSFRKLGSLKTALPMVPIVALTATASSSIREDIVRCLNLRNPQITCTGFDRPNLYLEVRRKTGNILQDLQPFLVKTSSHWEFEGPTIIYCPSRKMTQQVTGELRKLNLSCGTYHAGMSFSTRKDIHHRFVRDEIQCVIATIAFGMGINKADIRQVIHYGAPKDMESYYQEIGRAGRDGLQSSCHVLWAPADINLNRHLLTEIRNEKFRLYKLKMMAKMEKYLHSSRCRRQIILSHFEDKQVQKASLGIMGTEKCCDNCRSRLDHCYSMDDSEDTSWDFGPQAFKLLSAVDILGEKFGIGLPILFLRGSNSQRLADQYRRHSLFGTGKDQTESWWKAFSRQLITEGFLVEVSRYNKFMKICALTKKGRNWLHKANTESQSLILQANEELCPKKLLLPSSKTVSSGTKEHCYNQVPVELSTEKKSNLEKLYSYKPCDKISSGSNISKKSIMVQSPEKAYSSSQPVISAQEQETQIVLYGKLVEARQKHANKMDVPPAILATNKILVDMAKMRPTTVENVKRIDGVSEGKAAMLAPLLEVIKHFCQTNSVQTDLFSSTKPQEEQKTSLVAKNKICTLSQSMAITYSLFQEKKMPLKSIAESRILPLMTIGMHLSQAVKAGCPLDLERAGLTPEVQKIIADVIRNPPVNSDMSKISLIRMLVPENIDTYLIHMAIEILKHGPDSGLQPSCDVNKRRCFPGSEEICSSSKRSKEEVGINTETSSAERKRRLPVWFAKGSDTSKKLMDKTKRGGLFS
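WRN at 20 nM final was preincubated with compound for 15 min at room temperature; reaction started with 100 nM forked duplex oligonucleotide carrying fluorophore and quencher plus 2 mM ATP (final). Unwinding followed kinetically by red fluorescence (ex 525/em 598 nm).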
POLB inh: DNA polymerase beta (human) inhibition; P06746; Pol beta primer extension/strand displacement, fluorescence kinetic; Potency, µM (doses to about 114 µM), actives largely listed as inhibitors; 340,000 compounds, 1.3% hits
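Pol beta (10 nM) was preincubated with compound for 15 min at room temperature. The reaction was then started with 50 nM substrate and read immediately and after a further 10 min at room temperature.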
POLK inh: DNA polymerase kappa (human) inhibition. Q9UBT6. purified Pol kappa, fluorescent DNA synthesis assay, 10 min. Potency, µM (titrated, usually from 107 µM), usual class: inhibitors. 400,000 compounds, 0.53% hits
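Kinetic fluorescence readout at 0 and 10 min followed reaction start with substrate at 50 nM final. Beforehand, enzyme (10 nM Pol kappa) stood 15 min with compound at room temperature; buffer-only wells were negative controls.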
FEN1 inhibitor: human FEN1 inhibition | P39748 | Recombinant FEN1 flap cleavage, fluorescence, 15 min | Potency, µM (titrated, usually from 114 µM), actives largely listed as inhibitors | 390,000 compounds, 0.35% hits; also: nearly all actives have a fitted effect of over 65% in size
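Reaction started by adding substrate (50 nM final) to 10 nM enzyme after 15 min room-temperature compound preincubation. Reads at 0 and 15 min, with data normalized and fitted to a four-parameter Hill equation.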
Pol eta inh: blocks human DNA polymerase eta activity; 390,000 compounds, 1.2% hits; Q9Y253; Potency, µM (doses to about 114 µM), hits mostly inhibitors; AID 588591; recombinant Pol eta, fluorescent DNA replication assay
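Fluorescent replication assay: 50 nM final substrate added after a 15 min room-temperature compound preincubation with 10 nM enzyme. Signal taken at 0 min and again at 10 min.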
Of the large screens only hits and unclear results are named; the others gave an inactive call; ! = not confirmed by another sample. Sampled rows, rich in hits. Any-hit rate of the full collection: about 2.4%. Calls follow the shape of the dose curve; as a rule, active = well fitted curve in the direction sought with a large enough effect; inconclusive = small, poorly fitted or top-dose-only effect, or another doubt; inactive = no such curve, though single readings can be large; an effect the other way counts as inactive or inconclusive.

O=C(NCc1ccc2c(c1)CCN2C(=O)c1ccc(F)cc1)c1ccco1	none (no result: WRN inhibitor)
COc1ccc(Cl)cc1C(=O)Nc1nc2ccccc2[nH]1	Pol iota inh 79µM, POLB inh 45µM
CCS(=O)(=O)N1Cc2ccccc2CC1C(=O)N1CCN(c2ccccc2)CC1 (stereo unspecified)	Pol iota inh inconclusive, WRN inhibitor inconclusive, POLB inh 35µM, POLK inh inconclusive, Pol eta inh 16µM
Nc1c(N2CCOCC2)cc(Cl)c2nonc12	Pol iota inh 3.5µM
O=C1/C(=C\c2ccncc2)SC(=S)N1C1CCCCC1	POLB inh 79µM
Cc1ccnc(NC(=O)CCS(=O)(=O)c2ccccc2)c1	POLB inh 22µM
Cc1nnc(SCC(=O)N2N=C(c3ccc(Cl)cc3)CC2c2ccco2)[nH]c1=O (stereo unspecified)	Pol iota inh inconclusive, WRN inhibitor inconclusive, POLB inh 20µM, POLK inh 50µM, FEN1 inhibitor inconclusive, Pol eta inh inconclusive
O=[N+]([O-])c1ccc(-c2cc(-c3ccc(Cl)cc3)n[nH]2)cc1	WRN inhibitor 100µM, POLB inh inconclusive, Pol eta inh inconclusive
COc1ccc(CCn2c(NN=C(C)C)nc3c2c(=O)[nH]c(=O)n3C)cc1	Pol iota inh inconclusive, FEN1 inhibitor inconclusive
O=C(O)CCC(=O)Nc1ccc(Cc2ccc(NC(=O)CCC(=O)O)c(O)c2)cc1O	Pol iota inh inconclusive, Pol eta inh 15.8µM
O=C1C=C(NCc2ccc(Cl)cc2)CC(c2ccco2)C1 (stereo unspecified)	Pol iota inh inconclusive, POLB inh inconclusive, Pol eta inh inconclusive
S=c1[nH]nc(COc2ccccc2)n1/N=C/C=C/c1ccccc1	none
O=C1C=CC2(O[C@H](c3ccccc3)[C@@H](c3ccccc3)O2)[C@H](Sc2ccccc2O)C1	Pol iota inh 22.4µM, WRN inhibitor 11.2µM, Pol eta inh inconclusive (no result: POLB inh)
O=C(COc1ccccc1C(=O)OCC(=O)N1CCOCC1)Nc1ccc(Br)cc1	Pol iota inh inconclusive (no result: WRN inhibitor, POLB inh, Pol eta inh)
COc1ccccc1C1(O)CC2CCC(C1)N2S(=O)(=O)c1ccc(C(C)=O)cc1 (stereo unspecified)	Pol iota inh 100µM
O=[N+]([O-])c1ccc(/C=C2\C=C(C(O)c3ccc([N+](=O)[O-])cc3)c3ccccc32)cc1 (stereo unspecified)	none (no result: WRN inhibitor, POLB inh, Pol eta inh)
Cc1ccc(NS(=O)(=O)c2cc([N+](=O)[O-])ccc2NNC(=S)Nc2cc(C)ccc2C)c(C)c1	none
O=C(c1cnn2c(C(F)F)cc(C3CC3)nc12)N1CCCC1	none
CC(C)CNC1=CC(=O)CC(c2ccco2)C1 (stereo unspecified)	Pol iota inh 28.2µM, POLB inh 28.2µM, POLK inh inconclusive, Pol eta inh inconclusive
Cc1ccccc1NC(=O)CSc1nc(O)cc(=O)n1C	none
O=C(c1ccc(COc2ccc(F)cc2)o1)n1cc(Br)cn1	Pol iota inh inconclusive, WRN inhibitor inconclusive, POLB inh 22µM, Pol eta inh 79µM
Cc1onc(-c2ccccc2)c1C(=O)Nc1sc2c(c1C#N)CCC2	Pol iota inh 20µM, WRN inhibitor 50µM, POLB inh 20µM, POLK inh inconclusive, FEN1 inhibitor inconclusive, Pol eta inh 28µM
CCCCC(=O)Nc1c(C(=O)N2CCN(c3ccccc3)CC2)oc2ccccc12	none (no result: WRN inhibitor)
CCc1c2c(nc3ccc4c(c13)OCCO4)-c1nc3ccccc3c(=O)n1C2	none (no result: WRN inhibitor, POLB inh, Pol eta inh)
COc1ccc(-c2nnc(SCC(=O)Nc3ccc(C)c(Cl)c3)nc2-c2ccc(OC)c(OC)c2)cc1OC	none (no result: WRN inhibitor)
O=C1NC(=O)C(c2ccccc2[N+](=O)[O-])=C1Nc1ccc(O)c(Cl)c1	Pol iota inh 28.2µM!, POLB inh 11.2µM, POLK inh 11.2µM!, Pol eta inh inconclusive
Cc1c(Cl)cccc1NC(=O)C(=O)NCC(c1cccnc1)N1CCN(c2ccccc2)CC1 (stereo unspecified)	none (no result: WRN inhibitor)
O=C(CSC1=NCCS1)Nc1nc2c(s1)CCCC2	POLB inh 56.2µM
